PubChem BioAssay AID1429 (The Scripps Research Institute Molecular Screening Center, 2008)
This is one part of the list. Unmarked numbers belong to inactive results. Active and inactive are the calls of the source.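 The calls were made as follows: active = inhibition above the hit threshold that was computed for the earlier primary screen (cut at about 30% in these data); inactive = the rest.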

Target: Sphingosine 1-phosphate receptor 3 (Homo sapiens) (UniProt Q99500)
Experiment: blockers of human S1P3 signalling – cell-based, confirmation (AID 1429);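 also: 0% = S1P-stimulated wells and 100% = unstimulated DMSO-only wells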
Conditions: CHO S1P3 NFAT-BLA reporter, FRET, antagonist mode; at 4.98 µM; active compounds read high

Chain of Sphingosine 1-phosphate receptor 3 (Homo sapiens) (Q99500 whole entry, looked up): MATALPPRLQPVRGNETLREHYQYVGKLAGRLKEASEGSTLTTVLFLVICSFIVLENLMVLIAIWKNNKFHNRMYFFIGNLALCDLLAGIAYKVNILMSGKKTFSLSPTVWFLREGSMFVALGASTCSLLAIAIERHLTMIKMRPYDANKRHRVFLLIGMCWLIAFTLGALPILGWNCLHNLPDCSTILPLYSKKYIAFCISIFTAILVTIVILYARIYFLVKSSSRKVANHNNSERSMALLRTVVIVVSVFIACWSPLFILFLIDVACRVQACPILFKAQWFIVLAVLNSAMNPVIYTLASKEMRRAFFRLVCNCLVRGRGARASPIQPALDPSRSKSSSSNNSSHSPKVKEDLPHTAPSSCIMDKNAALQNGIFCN

SMILES | inhibition
Nc1c(C(=O)c2cccs2)sc2nsc(SCCN3CCCCC3)c12 | 18.8%
CSc1ccc(CN(C)CC(=O)NCc2ccc(F)cc2)cc1 | -9.96%
CCN1/C(=C\c2ccc3ccccc3[n+]2CC)Sc2cc(C)ccc21 | 10.8%
CC(=O)c1c(C)[nH]c(C(=O)COC(=O)c2cccc(S(=O)(=O)N(C)c3ccccc3)c2)c1C | 10.9%
Cc1ccc(NC(=O)CN(C)CC(=O)Nc2cccc(F)c2)cc1[N+](=O)[O-] | 12.6%
CC(C)Oc1ccccc1C(=O)NC(CO)C(=O)O (stereo not given) | -23.6%
CC[C@H]1CN2CCc3cc(OC)c(OC)cc3[C@@H]2C[C@@H]1C[C@H]1NCCc2cc(OC)c(OC)cc21 | 109% (active)
CCOC(=O)C1=C(C)N=C2c3ccccc3C(=O)C2C1c1ccc(Br)cc1 (stereo not given) | 77.8% (active)
S=C(NCCc1ccccc1)NCC1CCCO1 (stereo not given) | -4.63%
O=C(N/N=C/c1coc2ccccc2c1=O)c1cc2ccccc2o1 | -18.6%
